Measured values reported in PubChem BioAssay AID2244 (Southern Research Specialized Biocontainment Screening …, 2010).
Measured potencies and affinities stand elsewhere. Calls of active or inactive are those of the source.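 Rule for the calls: active = viability below 70% at one or more tested concentrations; inactive = viability above 70% at every concentration.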

Experiment: Vero E6 cell cytotoxicity, SAR follow-up, cytotoxicity control for West Nile virus antiviral project, synthesized analogs (AID 2244)
Conditions: CellTiter-Glo luminescence, 72 h, hits give low values; at 40 µM unless noted

SMILES | minimum viability
O=[N+]([O-])c1ccc2c(c1)C(O)N1CCCC1=N2 (stereo not given) | 76.7% [at 0.078 µM] (inactive)
CCOC(=O)C1(Cc2ccccc2C(F)(F)F)CCN(C2CCN(C(C)=O)CC2)CC1 | 87% [at 80 µM] (inactive)
COc1cccc(-n2c(SCC(=O)Nc3ccc4c(c3)CCC4)nc3ccccc3c2=O)c1 | 74.6% (inactive)
CC1(O)c2cc(Br)ccc2N=C2CCCN21 (stereo not given) | 74.6% [at 0.156 µM] (inactive)
COc1ccccc1NC(=O)CSc1nc2ccccc2c(=O)n1-c1ccc(F)cc1 | 78.4% (inactive)
c1ccc2c(c1)CN1CCCC1=N2 | 89.1% [at 20 µM] (inactive)
Cc1cccc2c(=O)n3c(nc12)CCC3 | 75.1% [at 0.078 µM] (inactive)
CC(=O)Nc1ccc2nc3n(c(=O)c2c1)CCC3 | 79.7% [at 0.625 µM] (inactive)
CC1CC(C)CN(C(=O)CSc2nc3ccccc3c(=O)n2-c2ccc(F)cc2)C1 (stereo not given) | 74.6% (inactive)
O=c1c2cc(I)ccc2nc2n1CCC2 | 72.6% (inactive)
Cc1cccc2nc3n(c(=O)c12)CCC3 | 78.3% [at 0.625 µM] (inactive)
COc1ccc(-c2csc(N(C)C(=O)c3ccccc3Cl)n2)cc1 | 78.5% (inactive)
O=c1c2cccc(Cl)c2nc2n1CCC2 | 79.7% [at 5 µM] (inactive)
O=c1c2cc([N+](=O)[O-])ccc2nc2n1CCC2 | 78.7% (inactive)
COc1ccc(-c2csc(N(CCCBr)C(=O)c3ccccc3Cl)n2)cc1 | 70.2% (inactive)
COc1ccc(NC(=O)CSc2nc3ccccc3c(=O)n2-c2ccc(F)cc2)cc1 | 70.1% (inactive)
O=c1c2c(F)cccc2nc2n1CCC2 | 80.3% [at 2.5 µM] (inactive)
Nc1ccc2nc3n(c(=O)c2c1)CCC3 | 76.6% (inactive)
Cc1ccc2nc3n(c(=O)c2c1)CCC3 | 76.4% [at 0.078 µM] (inactive)
O=C(CSc1nc2ccccc2c(=O)n1-c1ccc(F)cc1F)Nc1ccc(N2CCOCC2)cc1 | 70.7% (inactive)
